The list is not random: actives were taken first. Their share in the collection is about 7.5%.
Luc counter = Counterscreen for Luciferase (Kinase-Glo TM) Inhibition; Kinase-Glo luciferase, ATP luminescence, 8 min; Potency, µM (top dose mostly 38.3 µM), inactives show at the top dose activity change, negative = inhibition, hits mostly inhibitors; 200,000 tested, 0.28% active; AID 1379, 2008; further: on the % scale 0 is the no-effect control and ±100 the full control effect; nearly all actives have a fitted effect of over 60% in size
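Compounds were added to a substrate mix at pH 7.2 (50 mM imidazole, 10 uM ATP, within the enzyme's linear range), followed by Kinase-Glo detection reagent; luminescence was measured after 8 minutes at ambient temperature.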
FLuc counter = qHTS profiling assay for firefly luciferase inhibitor/activator using purifed enzyme and Km concentrations of substrates (counterscreen for miR-21 project); Luciferin 4-monooxygenase (Photinus pyralis), P08659; purified FLuc, Km substrates, luminescence inhibition; Potency, µM (titrated, usually from 57.5 µM), inactives show at the highest dose activity change, negative = inhibition, usual class: inhibitors; 360,000 tested, 6.9% active; AID 588342, 2011;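 further: plate controls were vehicle for no effect and reference inhibitor for full effect; nearly all actives have a fitted effect of over 55% in size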
Target sequence (P08659 whole entry, looked up): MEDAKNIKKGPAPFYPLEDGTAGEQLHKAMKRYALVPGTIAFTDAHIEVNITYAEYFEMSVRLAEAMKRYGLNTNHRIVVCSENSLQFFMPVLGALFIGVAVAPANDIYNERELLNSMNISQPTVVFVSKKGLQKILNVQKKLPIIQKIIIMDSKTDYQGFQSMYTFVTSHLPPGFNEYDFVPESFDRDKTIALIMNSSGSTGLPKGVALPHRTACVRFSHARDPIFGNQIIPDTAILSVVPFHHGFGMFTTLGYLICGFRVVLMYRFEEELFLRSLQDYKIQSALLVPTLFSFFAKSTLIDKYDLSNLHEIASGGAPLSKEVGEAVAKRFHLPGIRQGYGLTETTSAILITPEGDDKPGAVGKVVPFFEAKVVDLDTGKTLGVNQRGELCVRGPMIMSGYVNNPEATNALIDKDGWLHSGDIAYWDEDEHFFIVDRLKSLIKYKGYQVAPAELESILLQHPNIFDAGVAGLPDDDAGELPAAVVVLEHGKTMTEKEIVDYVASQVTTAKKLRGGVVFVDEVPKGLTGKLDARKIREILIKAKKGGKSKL
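Purified P. pyralis luciferase, 10 nM final, with Km-level 10 uM D-luciferin and 10 uM ATP in 50 mM Tris acetate pH 7.5, 10 mM Mg acetate, 0.01% Tween-20, 0.05% BSA; 6-point qHTS titration about 60 µM downward; luminescence read.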
NPC1 prom act = qHTS Assay for NPC1 Promoter Activators. 320,000 tested, 2.4% active. Huh7 NPC1 promoter luciferase reporter, 24 h. AID 485313, 2010. Potency, µM (series often up to 9.22 µM), without a hit: at the top dose activation, hits mostly activators; further: % of control where 0% means no effect; nearly all actives have a fitted effect of over 60% in size
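Stably transfected Huh7 (NPC1 promoter→luciferase), 1500 cells/well in Opti-MEM + 10% FBS, 2 h settle, then compound 24 h at 37 °C. Luminescence after 10 min with Amplite reagent.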
ELG1 genotox = qHTS screen for small molecules that induce genotoxicity in human embryonic kidney (HEK293T) cells expressing luciferase-tagged ELG1. Potency, µM (titrated, usually from 46 µM), for inactives: at the highest dose activity change, positive = activation, actives largely listed as activators. HEK293T ELG1-luciferase reporter, luminescence, 16 h. AID 504466, 2011. 330,000 tested, 1.3% active; further: % of control where 0% means no effect; nearly all actives have a fitted effect of over 60% in size
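ELG1-luciferase HEK293T cells, 2,000/well; compound pinned in; 16 hr, 37 °C, 5% CO2; ONE-Glo, 30 min RT; luminescence on CCD imager.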
Rab9 promoter act = qHTS Assay for Rab9 Promoter Activators; Huh7 Rab9 promoter-luciferase reporter, luminescence, 24 h; Potency, µM (doses to about 9.22 µM), for inactives: at the highest dose activation, negative = inhibition, usual class: activators; 320,000 tested, 2.8% active; further: % of control where 0% means no effect; nearly all actives have a fitted effect of over 60% in size
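Huh7 reporter line, Rab9 promoter upstream of luciferase. Compound exposure 24 h at 37 °C in reduced-serum medium with 10% FBS. Read-out: luminescence.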
SMN2 splice up = qHTS Assay for Enhancers of SMN2 Splice Variant Expression; HEK293 SMN2-luciferase splicing reporter, luminescence, 30-36 h; Potency, µM (top dose mostly 46.1 µM), without a hit: top-dose activity change, positive = activation, actives largely listed as activators; 210,000 tested, 2.8% active; further: % of control where 0% means no effect; nearly all actives have a fitted effect of over 55% in size
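HEK293 cells carry an SMN2 minigene-luciferase reporter in which exon 7 inclusion puts luciferase in frame. Cells were seeded at 2000 cells/well, attached for 10-12 hours, then exposed to compounds for 30-36 hours at 37C before ONE-Glo luminescence.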
Numbers without * were called inactive; u = inconclusive; x = no result shown. The call rests on the fitted dose curve; in most records, active means well fitted curve in the direction sought with a large enough effect; inconclusive means small, poorly fitted or top-dose-only effect, or another doubt; inactive means no such curve, though single readings can be large; an effect the other way counts as inactive or inconclusive. Potency means the concentration at half of the fitted maximal effect.

SMILES	Luc counter	FLuc counter	NPC1 prom act	ELG1 genotox	Rab9 promoter act	SMN2 splice up
N#C/C(=C/c1ccc(N2CCCC2)c([N+](=O)[O-])c1)c1nc2ccccc2[nH]1	-1.7%	6.01µM*	u	3.4%	u	7.7%
COc1cc2c(cc1OC)C(c1cc(OC)c(O)c(OC)c1)CC(=O)N2 (stereo unspecified)	x	-0.9%	x	x	x	13.2%
O=C(COC(=O)c1cccc(S(=O)(=O)NCc2ccccc2)c1)c1ccc2c(c1)OCCO2	3.0%	1.35µM*	-1.9%	-4.4%	-3.1%	-15.0%
CCOc1ccc(CCNC(=O)CCc2c(C)nc3c4c(C)cc(C)nc4nn3c2C)cc1	x	-4.6%	x	x	x	13.9%
COc1ccc(-n2nc([N+](=O)[O-])c(=NCCc3cccc(C)c3)n2O)cc1	x	-7.5%	u	-2.6%	2.24µM*	x
Cc1ccc2nc(-c3ccccc3)cc(C(=O)N3CCN(S(=O)(=O)c4c(C)noc4C)CC3)c2c1	x	5.36µM*	4.8%	-7.0%	6.3%	x
Cc1ccc(/C=C2\Oc3c(ccc(O)c3CN3CCN(C)CC3)C2=O)cc1	-8.2%	u	-1.4%	7.5%	-4.5%	-2.0%
Cc1ccc(Nc2nc3ccccc3[nH]2)nc1	-1.1%	13.5µM*	2.82µM*	u	2.82µM*	11.2µM*
COc1cc2[nH]c(-c3cccc(F)c3)cc(=O)c2cc1OC	11.1%	u	-5.8%	0.5%	-4.6%	5.5%
CCc1ccc(C2C(C(=O)Nc3ccccc3C)=C(C)Nc3nc(SCc4cccc(OC)c4)nn32)cc1 (stereo unspecified)	x	-0.6%	x	x	x	x
CCOc1ccccc1NC(=O)C1CCCN(c2ncnc3onc(-c4ccc(F)cc4)c23)C1 (stereo unspecified)	x	-7.9%	x	x	x	x
NC(=O)c1c(NC(=O)c2ccc(F)cc2)sc2c1CCC2	x	4.26µM*	1.78µM*	u	1.78µM*	x
CCOC(=O)c1ccc(S(=O)(=O)N2CCN(CC(O)COc3ccc(C#N)cc3)CC2)cc1 (stereo unspecified)	x	0.6%	-5.9%	-4.2%	-1.0%	x
Cc1nnc(NC(=O)C2CC(=O)N(C(C)c3ccccc3)C2)s1 (stereo unspecified)	x	3.8%	-2.1%	1.9%	0.2%	x
COc1ccc(C(=O)Oc2ccc(/C=N/O)cc2)cc1	0.8%	6.01µM*	0.7%	8.4%	-5.5%	-7.8%
O=C(N/N=C/c1ccc(Br)s1)c1ccccn1	u	4.78µM*	2.82µM*	9.2µM*	1.41µM*	3.55µM*
COc1ccccc1N=Nc1ccc(O)c2ncccc12	x	6.75µM*	-35.1%	u	-21.5%	x
c1ccc(CCc2nc(-c3ccccn3)no2)cc1	2.0%	13.5µM*	3.16µM*	u	2.24µM*	11.2µM*
CCOC(=O)Cn1cnc2c(cnn2-c2ccc(Cl)cc2)c1=O	x	u	20.8%	3.1%	u	x
Cc1cccc(NC(=O)Cn2c(=O)n(CCc3ccccc3)c(=O)c3sc4ccccc4c32)c1	x	1.8%	x	x	x	8.4%
CCN(C[C@H]1N[C@@](CC)(C(=O)OC)[C@H]2C(=O)N(Cc3ccccc3)C(=O)[C@@H]12)C(=O)COc1ccccc1	x	x	x	0.2%	x	x
O=C(N/N=C\c1cccnc1)c1ccc(Cl)cc1Cl	x	u	0.4%	1.5%	1.8%	x
CCN1CCN(c2ncnc3c2cnn3-c2cc(Cl)ccc2C)CC1	x	-0.8%	x	x	x	x
O=C(/C=C/c1cccc(F)c1)N1CCc2ccccc21	u	0.849µM*	1.12µM*	1.84µM*	0.631µM*	2.51µM*
Cc1ccccc1NC(=O)c1ccc(OCc2c(C)noc2C)cc1	x	1.5%	-5.1%	3.4%	-2.5%	x
SMILES	Luc counter	FLuc counter	NPC1 prom act	ELG1 genotox	Rab9 promoter act	SMN2 splice up
CC(C(=O)N1CCCCC1)n1sc2ccccc2c1=O (stereo unspecified)	3.0%	23.9µM*	u	u	u	u
COc1ccc(CNC(=O)C2CCCN(S(=O)(=O)c3ccc(-n4cnnn4)cc3)C2)cc1 (stereo unspecified)	x	0.5%	-4.2%	-6.9%	1.1%	x
Cc1cccc(N(C)C(=O)c2cc3c(=O)oc4ccc(C)cc4c3s2)c1	x	-9.2%	x	x	x	0.5%
CCSc1nnc(NC(=O)c2ccccn2)s1	-29.0%	8.49µM*	0.891µM*	16.4µM*	u	3.98µM*
Cc1ccc(C)c(NC(=O)CSc2cn(CC(=O)N3CCCC3)c3ccccc23)c1	x	-9.7%	x	x	x	x
Cc1cc(C)c2nc(NNC(=O)c3cc(=O)c4ccccc4o3)sc2c1	x	13.5µM*	1.3%	3.5%	14.8%	x
Cc1cc(C)n(CCNC(=O)c2ccc3c(c2)OCO3)n1	x	u	4.5%	10.0%	1.9%	x
Cc1csc2ncc(C(=O)Nc3ccccc3Cl)c(=O)n12	x	-16.6%	u	u	3.16µM*	x
Cc1ccnc(NC(=O)c2ccc(S(=O)(=O)N3CCC(C)CC3)cc2)c1	x	6.75µM*	-1.6%	0.731µM*	-3.6%	x
O=C(NC1CCCC1)c1cc(-c2ccc(Cl)cc2)on1	x	2.69µM*	1.41µM*	4.61µM*	1.78µM*	x
CCOC(=O)N1CCc2c(sc(NCc3sccc3C)c2C(=O)Nc2cc(Cl)ccc2OC)C1	x	-3.3%	x	x	x	x
CC1=C(C(N)=O)C(c2ccc(F)cc2)n2nc(-c3ccc(N(C)C)cc3)nc2N1 (stereo unspecified)	x	u	x	x	x	1.5%
Fc1ccccc1/C=N/n1cc(-c2ccccc2)[nH]c1=S	x	u	1.12µM*	2.2%	3.98µM*	x
O=C(Nc1cccc(-c2cn3c(n2)SCC3)c1)c1ccc2ccccc2n1	-0.3%	3.01µM*	0.282µM*	u	0.398µM*	12.6µM*
Cc1cc(C(=O)Nc2nc3c(s2)CCCC3)cs1	u	0.601µM*	u	u	1µM*	u
c1ccc2oc(-c3[nH]ncc3CN3CCSCC3)cc2c1	x	-1.9%	0.9%	-0.8%	3.6%	x
Cc1ccc(S(=O)(=O)N/N=C\c2ccc3c(c2)OCO3)cc1	0.7%	15.1µM*	-4.6%	2.1%	4.8%	8.7%
NC(=O)NCCC1=CCCCC1	7.7%	6.8%	-5.5%	-1.2%	-0.1%	4.1%
COCCOc1ccc(C(F)(F)F)cc1Nc1nc2ccccc2o1	-2.3%	15.1µM*	-2.4%	u	-1.5%	10.0%
CSc1ccccc1C(=O)N(CC1CCCO1)c1c(N)n(Cc2ccccc2)c(=O)[nH]c1=O (stereo unspecified)	x	-3.0%	-3.5%	0.3%	1.6%	x
COc1cc(C(=O)Nc2cc(C)ccn2)ccc1OCC(=O)N1CCOCC1	x	u	1.5%	u	9.6%	x
COCCn1c(C)cc(C(=O)COC(=O)c2ccc[nH]c2=O)c1C	-26.3%	3.01µM*	u	u	u	-8.9%
O=[N+]([O-])c1ccc2nc(-c3ccccc3)n(OCc3ccc(Cl)cc3)c2c1	-0.4%	u	1.7%	0.0%	5.2%	-22.3%
COc1ccc(NC(=O)/C(C#N)=C\c2ccc(-c3cc(C(=O)O)ccc3C)o2)cc1	x	19µM*	-3.3%	-3.0%	-5.0%	x
O=C(Cn1ncc2c(Cl)cccc21)NCc1cccc(F)c1	x	-1.7%	x	x	x	x
COc1cccc(NC(=O)CSc2nc3ccccc3nc2N2CCOCC2)c1	x	-14.7%	-4.5%	-4.6%	7.2%	3.98µM*
